# ± gives the standard deviation of the averaged measurements.
# Tests used:
# Experiment in all cases: promoter activity interaction Z-score (Lux/OD deviation from empty-vector control); higher = stronger promoter induction by the compound
# [1] = test system: E. coli BW25113 acrABp lux reporter
# How it was run: (§1)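 E. coli BW25113 (wild type or marA, soxS or rob deletion) carrying low-copy luxCDABE promoter reporters grew in 40 µl LB Lennox in 384-well plates at 37°C. Each compound was tested at four 1:2 dilutions in biological duplicates. OD600 and luminescence were read every 30 min for 12 h. Areas were taken over 0–8 h (wild type) or 1–9 h (mutants), and wells below 10% of median growth area were removed. The score is the Z-transformed residual of growth-normalised luminescence fitted against the empty-vector control.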
# [2] = test system: E. coli BW25113 micFp lux reporter
# How it was run: as §1
# [3] = test system: E. coli BW25113 ompFp lux reporter
# How it was run: as §1
# [4] = test system: E. coli BW25113 robp lux reporter
# How it was run: as §1
# [5] = test system: E. coli BW25113 soxSp lux reporter
# How it was run: as §1
# [6] = test system: E. coli BW25113 tolCp lux reporter
# How it was run: as §1
# [7] = 1 µg/ml, genetic background: wild type
# [8] = 1 µg/ml, genetic background: ΔmarA
# [9] = 1 µg/ml, genetic background: Δrob
# [10] = 1 µg/ml, genetic background: ΔsoxS
# [11] = 1.9 µg/ml, genetic background: wild type
# [12] = 1.9 µg/ml, genetic background: ΔmarA
# [13] = 1.9 µg/ml, genetic background: Δrob
# [14] = 1.9 µg/ml, genetic background: ΔsoxS
# [15] = 3.8 µg/ml, genetic background: wild type
# [16] = 3.8 µg/ml, genetic background: ΔmarA
# [17] = 3.8 µg/ml, genetic background: Δrob
# [18] = 3.8 µg/ml, genetic background: ΔsoxS
# [19] = 7.7 µg/ml, genetic background: wild type
# [20] = 7.7 µg/ml, genetic background: ΔmarA
# [21] = 7.7 µg/ml, genetic background: Δrob
# [22] = 7.7 µg/ml, genetic background: ΔsoxS
smiles,measurement,setting,value
NC1CONC1=O (stereo unspecified) [Cycloserine D],promoter activity interaction Z-score,[1]; [7],0.0277 ± 0.22
same,promoter activity interaction Z-score,[1]; [8],0.657 ± 0.33
same,promoter activity interaction Z-score,[1]; [9],-0.0729 ± 0.055
same,promoter activity interaction Z-score,[1]; [10],0.00357 ± 0.22
same,promoter activity interaction Z-score,[1]; [11],-0.389 ± 0.056
same,promoter activity interaction Z-score,[1]; [12],0.57 ± 0.12
same,promoter activity interaction Z-score,[1]; [13],0.0199 ± 0.26
same,promoter activity interaction Z-score,[1]; [14],-0.339 ± 0.62
same,promoter activity interaction Z-score,[1]; [15],-0.136 ± 0.039
same,promoter activity interaction Z-score,[1]; [16],-0.29 ± 0.2
same,promoter activity interaction Z-score,[1]; [17],0.00284 ± 0.03
same,promoter activity interaction Z-score,[1]; [18],-0.0366 ± 0.12
same,promoter activity interaction Z-score,[1]; [19],-0.588 ± 0.2
same,promoter activity interaction Z-score,[1]; [20],-0.128 ± 0.24
same,promoter activity interaction Z-score,[1]; [21],-0.0882 ± 0.11
same,promoter activity interaction Z-score,[1]; [22],-0.319 ± 0.24
same,promoter activity interaction Z-score,[2]; [7],0.0376 ± 0.12
same,promoter activity interaction Z-score,[2]; [8],-0.00943 ± 0.084
same,promoter activity interaction Z-score,[2]; [9],-0.118 ± 0.074
same,promoter activity interaction Z-score,[2]; [10],-0.0115 ± 0.022
same,promoter activity interaction Z-score,[2]; [11],-0.417 ± 0.2
same,promoter activity interaction Z-score,[2]; [12],-0.00494 ± 0.0052
same,promoter activity interaction Z-score,[2]; [13],-0.0732 ± 0.01
same,promoter activity interaction Z-score,[2]; [14],-0.388 ± 0.035
same,promoter activity interaction Z-score,[2]; [15],-0.305 ± 0.5
same,promoter activity interaction Z-score,[2]; [16],-0.0376 ± 0.047
same,promoter activity interaction Z-score,[2]; [17],-0.0224 ± 0.047
same,promoter activity interaction Z-score,[2]; [18],-0.251 ± 0.019
same,promoter activity interaction Z-score,[2]; [19],-0.38 ± 0.0041
same,promoter activity interaction Z-score,[2]; [20],0.0683 ± 0.028
same,promoter activity interaction Z-score,[2]; [21],0.105 ± 0.092
same,promoter activity interaction Z-score,[2]; [22],-0.294 ± 0.16
same,promoter activity interaction Z-score,[3]; [7],0.314 ± 0.21
same,promoter activity interaction Z-score,[3]; [8],0.134 ± 0.086
same,promoter activity interaction Z-score,[3]; [9],-0.394 ± 0.46
same,promoter activity interaction Z-score,[3]; [10],0.0539 ± 0.036
same,promoter activity interaction Z-score,[3]; [11],-0.14 ± 0.24
same,promoter activity interaction Z-score,[3]; [12],0.387 ± 0.13
same,promoter activity interaction Z-score,[3]; [13],-0.422 ± 0.075
same,promoter activity interaction Z-score,[3]; [14],-0.381 ± 0.19
same,promoter activity interaction Z-score,[3]; [15],-0.202 ± 0.043
same,promoter activity interaction Z-score,[3]; [16],0.194 ± 0.031
same,promoter activity interaction Z-score,[3]; [17],0.0558 ± 0.16
same,promoter activity interaction Z-score,[3]; [18],0.0329 ± 0.09
same,promoter activity interaction Z-score,[3]; [19],-0.567 ± 0.3
same,promoter activity interaction Z-score,[3]; [20],0.0892 ± 0.075
same,promoter activity interaction Z-score,[3]; [21],0.153 ± 0.069
same,promoter activity interaction Z-score,[3]; [22],-0.485 ± 0.02
same,promoter activity interaction Z-score,[4]; [7],0.73 ± 0.71
same,promoter activity interaction Z-score,[4]; [8],0.0767 ± 0.37
same,promoter activity interaction Z-score,[4]; [9],0.466 ± 0.27
same,promoter activity interaction Z-score,[4]; [10],0.49 ± 0.31
same,promoter activity interaction Z-score,[4]; [11],-0.277 ± 0.26
same,promoter activity interaction Z-score,[4]; [12],0.295 ± 0.52
same,promoter activity interaction Z-score,[4]; [13],0.186 ± 0.67
same,promoter activity interaction Z-score,[4]; [14],0.471 ± 0.99
same,promoter activity interaction Z-score,[4]; [15],-0.466 ± 0.068
same,promoter activity interaction Z-score,[4]; [16],0.31 ± 0.081
same,promoter activity interaction Z-score,[4]; [17],0.0139 ± 0.21
same,promoter activity interaction Z-score,[4]; [18],-0.224 ± 0.093
same,promoter activity interaction Z-score,[4]; [19],-1.02 ± 0.081
same,promoter activity interaction Z-score,[4]; [20],-0.102 ± 0.31
same,promoter activity interaction Z-score,[4]; [21],-0.282 ± 0.25
same,promoter activity interaction Z-score,[4]; [22],-0.361 ± 0.67
same,promoter activity interaction Z-score,[5]; [7],0.217 ± 0.043
same,promoter activity interaction Z-score,[5]; [8],0.0924 ± 0.0091
same,promoter activity interaction Z-score,[5]; [9],0.0464 ± 0.16
same,promoter activity interaction Z-score,[5]; [10],0.093 ± 0.016
same,promoter activity interaction Z-score,[5]; [11],-0.193 ± 0.011
same,promoter activity interaction Z-score,[5]; [12],0.076 ± 0.02
same,promoter activity interaction Z-score,[5]; [13],-0.205 ± 0.024
same,promoter activity interaction Z-score,[5]; [14],0.164 ± 0.2
same,promoter activity interaction Z-score,[5]; [15],-0.0918 ± 0.052
same,promoter activity interaction Z-score,[5]; [16],-0.113 ± 0.019
same,promoter activity interaction Z-score,[5]; [17],0.0335 ± 0.083
same,promoter activity interaction Z-score,[5]; [18],-0.0149 ± 0.074
same,promoter activity interaction Z-score,[5]; [19],-0.198 ± 0.27
same,promoter activity interaction Z-score,[5]; [20],-0.171 ± 0.14
same,promoter activity interaction Z-score,[5]; [21],-0.117 ± 0.11
same,promoter activity interaction Z-score,[5]; [22],-0.174 ± 0.047
same,promoter activity interaction Z-score,[6]; [7],0.33 ± 0.084
same,promoter activity interaction Z-score,[6]; [8],1.18 ± 0.26
same,promoter activity interaction Z-score,[6]; [9],-0.401 ± 0.15
same,promoter activity interaction Z-score,[6]; [10],-0.259 ± 0.83
same,promoter activity interaction Z-score,[6]; [11],-0.543 ± 0.64
same,promoter activity interaction Z-score,[6]; [12],-0.33 ± 0.62
same,promoter activity interaction Z-score,[6]; [13],-0.224 ± 0.69
same,promoter activity interaction Z-score,[6]; [14],0.645 ± 0.11
same,promoter activity interaction Z-score,[6]; [15],0.289 ± 0.26
same,promoter activity interaction Z-score,[6]; [16],0.197 ± 0.06
same,promoter activity interaction Z-score,[6]; [17],0.242 ± 0.12
same,promoter activity interaction Z-score,[6]; [18],-0.045 ± 0.33
same,promoter activity interaction Z-score,[6]; [19],-1.06 ± 0.73
same,promoter activity interaction Z-score,[6]; [20],-0.822 ± 0.7
same,promoter activity interaction Z-score,[6]; [21],-0.397 ± 0.29
same,promoter activity interaction Z-score,[6]; [22],-0.568 ± 0.58

# Source: the supplement of paper PMC12282887
